Measurements taken from PubChem BioAssay AID652054 (National Center for Advancing Translational Sciences (NCATS), 2013).
Screen size: about 360,000 compounds; about 9,100 (2.5%) were called active. Inconclusive results (about 4%) are left out. No stated cut-off is given here; in the data, active means max response below about -50%; inconclusive means no clear call, values can overlap the other calls; inactive means above that. Shown is part of a subset that was picked to be rich in actives.

Molecular target: D(3) dopamine receptor (Homo sapiens) (UniProt P35462)
Sequence (P35462 whole entry, looked up): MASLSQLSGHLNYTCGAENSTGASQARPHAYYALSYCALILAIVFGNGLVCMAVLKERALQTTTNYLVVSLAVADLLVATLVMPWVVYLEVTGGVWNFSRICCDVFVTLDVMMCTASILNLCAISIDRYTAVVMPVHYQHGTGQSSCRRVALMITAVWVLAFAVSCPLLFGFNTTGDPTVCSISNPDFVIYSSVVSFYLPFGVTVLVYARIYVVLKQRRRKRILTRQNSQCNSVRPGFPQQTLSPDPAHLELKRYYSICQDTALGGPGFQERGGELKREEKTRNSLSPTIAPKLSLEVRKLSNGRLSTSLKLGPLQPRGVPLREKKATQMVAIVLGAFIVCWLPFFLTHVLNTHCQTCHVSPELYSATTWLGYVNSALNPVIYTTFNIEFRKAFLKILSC
Experiment: qHTS of D3 Dopamine Receptor Antagonist: qHTS
Conditions: D3R cells, DiscoveRx beta-arrestin luminescence, antagonist mode; stronger effect = lower value
Excerpt: D3 DARs represent a very important target for the treatment of several neuropsychiatric disorders. Indeed, one of the most promising therapeutic applications for the D3 DAR is in the area of addiction and related disorders. […] These findings have been observed with a number of addictive substances including cocaine, amphetamine, nicotine, and alcohol. […] Antagonism of the D3 DAR may also be therapeutic in the treatment of schizophrenia or psychosis. […] Since the D3 DAR is expressed in areas of the CNS associated with the control of mood and emotion, it has been hypothesized that selective antagonism of the D3 DAR may be effective in treating psychosis without inducing the motor side effects typically seen with D2 DAR antagonists.
This part of the project aims to discover novel antagonist.
NIH Chemical Genomics Center [NCGC]
NIH Molecular Libraries Probe Centers Network [MLPCN]
Assay Submitter (PI): David Sibley, NINDS
Freshly passaged cells are plated in 1536 well white, solid bottom plates at a density of 1500 cells/well in 3microl of complete media. After an overnight incubation at 37 degrees C in 5% CO2, cells are loaded with 23nl of test compound from the compound library (as well as dopamine controls) using a 1536 pintool and incubated at 37 degrees C for 90 minutes. Two microliters of DiscoveRx reagent is then added to all cells, and they are incubated for an additional 30 - 60 minutes at room temperature. Following incubation, luminescence is measured on a ViewLux CCD-based luminometer reader using a 20 sec exposure time.
On the % scale 0 is the no-effect control and ±100 the full control effect.

| SMILES | max response, negative = inhibition |
| --- | --- |
| CC(NCc1nc2ccccc2n1C)C12CC3CC(CC(C3)C1)C2 (stereo unspecified) | -77.6% (active) |
| COCCNC(=O)C1CCCN(Cc2ccccc2Cl)CC1 (stereo unspecified) | 57.8% (inactive) |
| CN1CCN(CCC(=O)N/N=C/C=C2\N(C)c3ccccc3C2(C)C)CC1 | -23.3% (inactive) |
| COc1ccc(CN2C3CCCC2CC(NC(=O)c2cccc(F)c2)C3)cc1 (stereo unspecified) | -88.5% (active) |
| O=C(C(=O)N1CCN(c2ccccc2)CC1)c1ccc2c(c1)OCO2 | -3.44% (inactive) |
| COC(=O)CN1C(C)=Nc2ccc(Br)cc2C1c1ccccc1 (stereo unspecified) | -64% (active) |
| O=C(N/N=C/c1ccc(Cl)cc1)c1nc2ccc([N+](=O)[O-])cc2c(=O)[nH]1 | 9.98% (inactive) |
| COC(=O)c1[nH]c2ccccc2c1NC(=O)CN1CCCc2ccccc21 | 9.03% (inactive) |
| CSc1nnc(NC(=O)c2nc(S(=O)(=O)Cc3ccc(C)cc3)ncc2Cl)s1 | -83.3% (active) |
| CN(C)c1cccc(NC(=O)c2ccc(-c3ccc(F)c(F)c3)c3ccoc23)c1 | -0.987% (inactive) |
| O=C(/C=C/c1ccccc1[N+](=O)[O-])OCC(=O)N1CCCC1 | 9.84% (inactive) |
| COc1cccc(CNc2nc(NCc3cccs3)nc3ccsc23)c1 | -28.6% (inactive) |
| COc1ccc(-c2cc(-c3ccc(N)cc3)nc(N)c2C#N)cc1OC | 23.8% (inactive) |
| COc1ccc(/C(C)=N\NC(=O)c2ccc(-c3ccccc3)cc2)c(F)c1 | -25.6% (inactive) |
| CCCCCCN1C[C@@H](O)[C@H](n2cc(COC(=O)c3ccccc3)nn2)C[C@@H]1c1ccc(Cl)cc1 | 3.45% (inactive) |
| COc1ccc(C(C)(C)C)cc1NC(=O)CCN1C(=O)C2CCCCC2C1=O (stereo unspecified) | 4.26% (inactive) |
| Cc1ccccc1C(OCCN(C)C)C1CCCCC1 (stereo unspecified) | -100% (active) |
| OC[C@@H]1CN(Cc2cccs2)C[C@H](n2cnc3c(NC4CCCC4)ncnc32)O1 | 18.9% (inactive) |
| Cc1nc(C(F)(F)F)ccc1C(=O)N1CCC1(C)C(=O)NS(=O)(=O)c1ccccc1 (stereo unspecified) | 25.3% (inactive) |

| SMILES | max response, negative = inhibition |
| --- | --- |
| CCOc1ccc(Br)cc1CSC(=N)N | -4.48% (inactive) |
| COc1ccccc1C(c1nnnn1C(C)(C)C)N1CCN(Cc2ccccc2)CC1 (stereo unspecified) | -90.6% (active) |
| COc1ccc(NCCc2ccccn2)cc1 | 1.2% (inactive) |
| COCCN1CCN(C(=O)c2cc(COc3ccc(F)cc3Cl)on2)CC1 | -9.58% (inactive) |
| O=C(Nc1cccc(Cl)c1)c1cc([N+](=O)[O-])ccc1N1CCN(CCO)CC1 | -13.4% (inactive) |
| Nc1nnc(SCC(=O)Nc2ccc3nc(SCC(=O)Nc4ccccc4)sc3c2)s1 | 0.758% (inactive) |
| CCc1ccc(-c2nn(-c3ccccc3)cc2CSC(=N)N)cc1 | 6.38% (inactive) |
| CCn1c(O)c(N=NC(=O)c2cccc(S(=O)(=O)N3CCCCC3)c2)c2ccccc21 | 6.1% (inactive) |
| S=C(NCCCc1ccccc1)Nc1ccc(Br)cc1 | 11.9% (inactive) |
| COc1ccc(-c2nc(CS(=O)CC(=O)NCc3ccccc3)c(C)o2)cc1OC (stereo unspecified) | -17% (inactive) |
| CN(Cc1ccccc1F)c1cc2c(c3c1ccn3C)C1CCC2O1 (stereo unspecified) | -29.6% (inactive) |
| O=C(CSc1nnc(-c2cccnc2)n1Cc1ccco1)c1ccc(Cl)c(Cl)c1 | 25.5% (inactive) |
| CC1CC(C)CN(CCOc2cccc3ccccc23)C1 (stereo unspecified) | -86.3% (active) |
| COCc1cccc(-c2csc(C(O)c3ccc(F)cc3)n2)c1 (stereo unspecified) | 0% (inactive) |
| CN(CC(=O)O)C(=O)c1ccccc1 | -19.9% (inactive) |
| Cc1nccn1-c1ccc(NC(=O)[C@H]2O[C@@H](n3cnc4c(N)ncnc43)[C@H](O)[C@@H]2O)cc1 | 9.64% (inactive) |
| CCOC(=O)C1CCCN(C(=O)c2ccc(C)c(F)c2)CC1 (stereo unspecified) | -26.1% (inactive) |
| COc1cccc(CC2(CO)CCN(Cc3cnc(-c4cccc(C)c4)nc3)CC2)c1 | 33.5% (inactive) |
| CC(=O)N1C[C@@H](CO)[C@@H](N(C)C(=O)c2ccco2)C[C@H]1c1ccccc1 | 0% (inactive) |

| SMILES | max response, negative = inhibition |
| --- | --- |
| Cc1cc(C#N)c(SCC(N)=O)nc1-c1ccc(F)cc1 | 9.54% (inactive) |
| CCOC(=O)C1CCN(C(c2cc3cc(C)cc(C)c3[nH]c2=O)c2nnnn2C2CCCCC2)CC1 (stereo unspecified) | 18.8% (inactive) |
| CCOc1ccc(CN2CCN(CCCc3ccccc3)C(CCO)C2)cc1 (stereo unspecified) | -25.6% (inactive) |
| CNC(=O)C(NC(=O)c1ccccc1)=C(C)C | 0.178% (inactive) |
| O=C(CCN1CCCO1)N1CCCC(N2CCN(c3cccc(C(F)(F)F)c3)CC2)C1 (stereo unspecified) | -5.11% (inactive) |
| Cc1cccc(OCC(O)CN2CCN(S(=O)(=O)c3ccc(C)cc3C)CC2)c1 (stereo unspecified) | -9.79% (inactive) |
| COc1ccc(NC(=O)Nc2cccc3cccnc23)cc1 | -66.6% (active) |
| NC(=O)NC(CC(=O)NNC(=O)c1ccccn1)c1ccc(Cl)cc1 (stereo unspecified) | -12.6% (inactive) |
| COc1ccc(-c2ccc3[nH]c4c(c3c2)CCN2C[C@H]3[C@H](C)ON(C)[C@H]3C[C@@H]42)cc1 | -2.08% (inactive) |
| Cc1ccc(C(=O)NC(=S)Nc2ccc3[nH]c(=O)[nH]c3c2)cc1C | -9.59% (inactive) |
| CCC(C)NCCOCCOc1ccc(Br)cc1C (stereo unspecified) | -71.5% (active) |
| COc1ccc([C@H]2N[C@]3(CCCN(Cc4ccco4)C3=O)[C@H]3C(=O)N(C)C(=O)[C@@H]23)cc1 | -22% (inactive) |
| COc1ccccc1Cc1c(-c2ccc(Cl)cc2)nc2ccc(Cl)cn12 | 6.17% (inactive) |
| CC1(C(=O)NCc2ccc3c(c2)OCO3)CCN1CCc1ccccc1 (stereo unspecified) | -10.3% (inactive) |
| COc1ccccc1CN1CCN(Cc2cc(OC)c(OC)cc2OC)CC1 | -21.9% (inactive) |
| c1ccc(-c2cnc(CN3CCN(c4ccccc4)CC3)o2)cc1 | -58.1% (active) |
| COc1cccc(-c2cc3nc(NCc4ccccc4OC)n(C)c(=O)c3s2)c1 | 23.1% (inactive) |
| CN1C[C@@H](CO)O[C@@H](n2cnc3c(N4CCN(CCO)CC4)ncnc32)C1 | 2.48% (inactive) |
